# Measurements from publication PMC8384837, “Expanding the binding specificity for RNA recognition by a PUF domain”.
# Assays:
# Assay in all cases: yeast three-hybrid, YBZ-1, SC-Leu-His + 0.5 mM 3-AT, 4 days
# Conditions in all cases: tags: N-Gal4 AD-HA kept; label: inside an RPR1-promoter hybrid RNA with tandem MS2 sites; ssRNA
# PUM1 PUF domain R6-AFS = molecular target: T1, PUM1 PUF domain R6-AFS (Homo sapiens, UniProt Q14671 828-1176, N1043A;Y1044F;Q1047S)
# T1 sequence: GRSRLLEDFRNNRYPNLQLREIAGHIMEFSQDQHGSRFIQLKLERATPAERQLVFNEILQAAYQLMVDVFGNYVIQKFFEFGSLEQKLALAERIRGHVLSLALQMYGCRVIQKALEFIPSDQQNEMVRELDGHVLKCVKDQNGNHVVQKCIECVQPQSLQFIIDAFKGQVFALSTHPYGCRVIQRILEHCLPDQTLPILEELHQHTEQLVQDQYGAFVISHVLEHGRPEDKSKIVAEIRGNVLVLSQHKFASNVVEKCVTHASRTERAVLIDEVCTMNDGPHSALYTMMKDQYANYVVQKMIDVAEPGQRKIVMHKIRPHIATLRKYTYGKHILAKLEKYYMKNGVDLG
# How it was run: (§1)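 Sequencing with Illumina followed PCR amplification of the repeat regions from transformants grown four days on SC-Leu (input) or SC-Leu-His + 0.5 mM 3-AT (selection). The transformants were strain YBZ-1 with a LexA–MS2 coat fusion and a HIS3 reporter, carrying Pumilio-1 PUF domain libraries and matching RNA elements. The interaction score is the log change in variant frequency from input to selection, computed in log2 with a pseudocount of 1 for absent variants.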
# PUM1 PUF domain R3-ARP = PUM1 PUF domain R3-ARP (Homo sapiens, UniProt Q14671 828-1176, C935A;Q939P)
# How it was run: as §1
# PUM1 PUF domain R4-TRQ = PUM1 PUF domain R4-TRQ (Homo sapiens, UniProt Q14671 828-1176, N971T;H972R)
# How it was run: as §1
# PUM1 PUF domain R4-EYD = PUM1 PUF domain R4-EYD (Homo sapiens, UniProt Q14671 828-1176, N971E;H972Y;Q975D)
# How it was run: as §1
# PUM1 PUF domain R3-PWF = PUM1 PUF domain R3-PWF (Homo sapiens, UniProt Q14671 828-1176, C935P;R936W;Q939F)
# How it was run: as §1
# PUM1 PUF domain R3-RTG = PUM1 PUF domain R3-RTG (Homo sapiens, UniProt Q14671 828-1176, C935R;R936T;Q939G)
# How it was run: as §1
# PUM1 PUF domain R3-IFE = PUM1 PUF domain R3-IFE (Homo sapiens, UniProt Q14671 828-1176, C935I;R936F;Q939E)
# How it was run: as §1
# PUM1 PUF domain R1-YAR = PUM1 PUF domain R1-YAR (Homo sapiens, UniProt Q14671 828-1176, S863Y;R864A;Q867R)
# How it was run: as §1
# PUM1 PUF domain R1-RNS = PUM1 PUF domain R1-RNS (Homo sapiens, UniProt Q14671 828-1176, S863R;R864N;Q867S)
# How it was run: as §1
# PUM1 PUF domain R1-RQQ = PUM1 PUF domain R1-RQQ (Homo sapiens, UniProt Q14671 828-1176, S863R;R864Q)
# How it was run: as §1
sequence,measurement,setting,value
GGCUAGAACUAGUGGAUCCCCCGGCGCCCGGCGGCUCGAGCCCGGGUAAGUGAAAAUAGUCUGCAUGCCGCCGGGCGCCAUGCCUGCAGGUCGACUCUAGAAAACAUG,binding signal,PUM1 PUF domain R6-AFS,3.01 log2 enrichment (interaction score)
GGCUAGAACUAGUGGAUCCCCCGGCGCCCGGCGGCUCGAGCCCGGGUAAGUGUAAAUAGUCUGCAUGCCGCCGGGCGCCAUGCCUGCAGGUCGACUCUAGAAAACAUG,binding signal,PUM1 PUF domain R3-ARP,4.92 log2 enrichment (interaction score)
same,binding signal,PUM1 PUF domain R6-AFS,1.74 log2 enrichment (interaction score)
same,binding signal,PUM1 PUF domain R4-TRQ,4.68 log2 enrichment (interaction score)
same,binding signal,PUM1 PUF domain R4-EYD,2.77 log2 enrichment (interaction score)
same,binding signal,PUM1 PUF domain R3-PWF,3.15 log2 enrichment (interaction score)
GGCUAGAACUAGUGGAUCCCCCGGCGCCCGGCGGCUCGAGCCCGGGUAAGUGUAAUUAGUCUGCAUGCCGCCGGGCGCCAUGCCUGCAGGUCGACUCUAGAAAACAUG,binding signal,PUM1 PUF domain R3-ARP,1.4 log2 enrichment (interaction score)
same,binding signal,PUM1 PUF domain R3-RTG,2.9 log2 enrichment (interaction score)
same,binding signal,PUM1 PUF domain R3-PWF,1.18 log2 enrichment (interaction score)
GGCUAGAACUAGUGGAUCCCCCGGCGCCCGGCGGCUCGAGCCCGGGUAAGUGUAAGUAGUCUGCAUGCCGCCGGGCGCCAUGCCUGCAGGUCGACUCUAGAAAACAUG,binding signal,PUM1 PUF domain R3-ARP,1.52 log2 enrichment (interaction score)
same,binding signal,PUM1 PUF domain R3-IFE,5.39 log2 enrichment (interaction score)
GGCUAGAACUAGUGGAUCCCCCGGCGCCCGGCGGCUCGAGCCCGGGUAAGUGUAAAUUGUCUGCAUGCCGCCGGGCGCCAUGCCUGCAGGUCGACUCUAGAAAACAUG,binding signal,PUM1 PUF domain R1-YAR,5.79 log2 enrichment (interaction score)
GGCUAGAACUAGUGGAUCCCCCGGCGCCCGGCGGCUCGAGCCCGGGUAAGUGUAAAUGGUCUGCAUGCCGCCGGGCGCCAUGCCUGCAGGUCGACUCUAGAAAACAUG,binding signal,PUM1 PUF domain R1-RNS,0.7 log2 enrichment (interaction score)
GGCUAGAACUAGUGGAUCCCCCGGCGCCCGGCGGCUCGAGCCCGGGUAAGUGUAAAUCGUCUGCAUGCCGCCGGGCGCCAUGCCUGCAGGUCGACUCUAGAAAACAUG,binding signal,PUM1 PUF domain R1-RQQ,3.45 log2 enrichment (interaction score)
same,binding signal,PUM1 PUF domain R1-RNS,2.4 log2 enrichment (interaction score)
same,binding signal,PUM1 PUF domain R1-YAR,6.19 log2 enrichment (interaction score)
